Each structure is given as a SMILES string. Values without a mark were called inactive. Results filed as inconclusive are left out. Active and inactive are the calls of the source. Unless noted, calls come from the whole dose curve; as a rule, active = well fitted curve in the direction sought with a large enough effect in the repeat runs; inconclusive = weak or mixed curves; inactive = no such curve, though single readings can be large; an effect the other way counts as inactive or inconclusive.

Assay [1] can be described thus: qHTS assay to identify small molecule agonists of the androgen receptor (AR) signaling pathway in the presence of an antagonist - cell viability counter screen (AID 1259379). Note: nearly all actives have a fitted effect of over 25% in size. Note: potency is the fitted concentration of half-maximal effect. Put shortly:
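MDA-kb2 human breast carcinoma cells (stable MMTV-luciferase, AR/GR responsive) were seeded 3,000 cells/well, pre-incubated 5 hr at 37C without CO2, then given 3.0uM nilutamide and compounds at 15 concentrations for 16 hr. Viability was read by CellTiter-Fluor fluorescence.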

The nature of assay [2]: qHTS assay to identify small molecule agonists of the estrogen receptor beta (ER-beta) signaling pathway - cell viability counter screen (AID 1259380). Note: nearly all actives have a fitted effect of over 30% in size. Note: potency is the fitted concentration of half-maximal effect. Put shortly: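 ER-beta-UAS-bla HEK293T cells in medium with 2% charcoal-stripped FBS were preincubated 6 hr at 37C, dosed with compound in DMSO for 16 hr, then after the bla read, CellTiter-Glo was added for 30 min at room temperature; luminescence recorded.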
(qHTS replaces the single test concentration by a dilution series.)

Assay [3] has as its target Androgen receptor (Homo sapiens) (UniProt P10275). Briefly: qHTS assay to identify small molecule agonists of the androgen receptor (AR) signaling pathway in the presence of an antagonist (AID 1259381; calls by dose curve; note: nearly all actives have a fitted effect of over 15% in size). A digest of the protocol:
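MDA-kb2 human breast carcinoma cells carrying an MMTV-luciferase reporter (AR- and GR-responsive) were treated with compounds at 15 concentrations plus 3.0uM final nilutamide for 16hr at 37C without CO2; luminescence was read after ONE-Glo addition.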

The nature of assay [4]: qHTS assay to identify small molecule antagonists of the estrogen receptor beta (ER-beta) signaling pathway - cell viability counter screen (AID 1259382). Note: nearly all actives have a fitted effect of over 55% in size. Note: potency is the fitted concentration of half-maximal effect. A digest of the protocol:
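ER-beta-UAS-bla HEK293T cells (2,000/well, 2% charcoal-stripped FBS) were pre-incubated 6 hr at 37C, then given compound plus 1nM final 17-beta-estradiol for 16 hr. Viability was read in the same wells by CellTiter-Glo luminescence after 30 min at room temperature.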

A short description of assay [5]: qHTS assay to identify small molecule agonists or antagonists of the thyroid stimulating hormone receptor (TSHR) signaling pathway - wild type cell line counter screen (AID 1259384; calls by dose curve). Put shortly: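 Wild-type HEK293 cells were plated 18 h at 37 C/5% CO2, pin-dosed with compound plus Ro20-1724 medium, held 30 min at room temperature, then given cAMP-d2 and anti-cAMP-cryptate; fluorescence was read after 1 h. Fifteen concentrations, triplicate.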

For assay [6], the target named is Thyrotropin receptor (Homo sapiens) (UniProt P16473). Briefly: qHTS assay to identify small molecule antagonists of the thyroid stimulating hormone receptor (TSHR) signaling pathway (AID 1259385; calls by dose curve; note: nearly all actives have a fitted effect of over 20% in size). Put shortly: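 TSHR-HEK293 cells were plated and held 18 h at 37C/5% CO2, then given compound plus Ro20-1724 and stimulated with TSH at 1.5 ng/mL final. After 30 min at room temperature, cAMP was detected with cAMP-d2/anti-cAMP-cryptate (1 h) by fluorescence.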
Sequence of Thyrotropin receptor (Homo sapiens) (P16473 whole entry, looked up): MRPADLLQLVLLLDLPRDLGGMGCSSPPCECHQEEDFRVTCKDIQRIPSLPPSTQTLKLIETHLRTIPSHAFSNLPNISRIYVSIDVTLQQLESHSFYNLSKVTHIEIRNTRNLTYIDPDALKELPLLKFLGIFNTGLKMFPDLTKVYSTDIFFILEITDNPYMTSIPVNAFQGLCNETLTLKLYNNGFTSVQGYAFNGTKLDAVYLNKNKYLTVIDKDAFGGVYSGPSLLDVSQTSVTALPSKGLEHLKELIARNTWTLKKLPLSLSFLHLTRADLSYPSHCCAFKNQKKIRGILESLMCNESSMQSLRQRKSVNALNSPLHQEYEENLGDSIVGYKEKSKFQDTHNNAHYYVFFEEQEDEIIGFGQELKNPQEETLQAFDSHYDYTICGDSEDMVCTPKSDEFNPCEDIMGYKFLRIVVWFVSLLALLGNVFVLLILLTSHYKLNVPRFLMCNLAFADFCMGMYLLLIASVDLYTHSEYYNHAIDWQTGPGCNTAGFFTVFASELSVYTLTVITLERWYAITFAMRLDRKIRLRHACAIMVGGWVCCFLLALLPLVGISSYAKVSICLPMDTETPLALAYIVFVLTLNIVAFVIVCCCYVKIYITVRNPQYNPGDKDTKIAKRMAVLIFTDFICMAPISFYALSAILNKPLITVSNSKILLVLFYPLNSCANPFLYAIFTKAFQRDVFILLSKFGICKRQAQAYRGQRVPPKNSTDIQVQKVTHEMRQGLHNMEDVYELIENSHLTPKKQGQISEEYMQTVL

Assay [7] in a line: qHTS assay to identify small molecule agonists of the estrogen receptor alpha (ER-alpha) signaling pathway in the presence of an antagonist - cell viability counter screen (AID 1259386).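 Note: cells exposed to compounds for 22 h at 37 °C before the viability read; nearly all actives have a fitted effect of over 30% in size.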 Note: potency is the fitted concentration of half-maximal effect. A digest of the protocol: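 VM7Luc4E2 cells (endogenous full-length ER-alpha, 4×ERE-luciferase) were held 5 days in phenol red-free medium with 10% charcoal-stripped FBS, plated, then given 10.0nM ICI-182,780 and compounds at 15 concentrations for 22hr at 37C; viability read by CellTiter-Fluor fluorescence.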

Assay [8] addresses Progesterone receptor (Homo sapiens) (UniProt P06401). The assay is described as follows: qHTS assay to identify small molecule agonists of the progesterone receptor (PR) signaling pathway (AID 1346784; calls by dose curve; note: nearly all actives have a fitted effect of over 30% in size). Put shortly: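 PR-UAS-bla HEK 293T cells carrying a UAS-driven beta-lactamase reporter were seeded in medium with 2% charcoal-stripped FBS, preincubated 6 hr at 37C, then exposed to compounds in DMSO for 16 hr; agonism was read by LiveBLAzer B/G FRET fluorescence.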

Assay [9] in a line: qHTS assay to identify small molecule antagonists of the progesterone receptor (PR) signaling pathway - cell viability counter screen (AID 1346798). Note: nearly all actives have a fitted effect of over 50% in size. Note: potency is the fitted concentration of half-maximal effect. A digest of the protocol: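 PR-UAS-bla HEK293T cells in medium with 2% charcoal-stripped FBS were treated with compounds plus R5020 for 16 hr at 37C. Cell viability was then read by CellTiter-Glo luminescence after 30 min at room temperature in the same wells.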

The nature of assay [10]: qHTS assay to identify small molecule agonists of the progesterone receptor (PR) signaling pathway - cell viability counter screen (AID 1346799; calls by dose curve; note: nearly all actives have a fitted effect of over 45% in size; note: potency is the fitted concentration of half-maximal effect). Put shortly: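 PR-UAS-bla HEK293T cells, 3,000 per well in medium with 2% charcoal-stripped FBS, were preincubated 6 hr at 37C, then exposed to compounds for 16 hr; viability was read as CellTiter-Glo luminescence after 30 min at room temperature.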

Assay [11] can be described thus: qHTS assay to identify small molecule antagonists of the TGF-beta/Smad signaling pathway - cell viability counter screen (AID 1346824). Note: nearly all actives have a fitted effect of over 50% in size. Put shortly:
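SBE-bla HEK 293T cells were plated overnight at 37 C, then given compounds in DMSO plus TGF-beta1 (added as 0.25 ng/mL solution) for 5 hr. After the bla read, CellTiter-Glo was added to the same wells and luminescence read after 30 min at room temperature.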

The nature of assay [12]: qHTS assay to identify small molecule agonists of the TGF-beta/Smad signaling pathway - cell viability counter screen (AID 1346829). Note: top concentration of the series differs between compounds; nearly all actives have a fitted effect of over 45% in size. Put shortly: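 Tox21 qHTS format: SBE-bla HEK 293T cells treated with DMSO-dissolved compounds for 5 hr; CellTiter-Glo luminescence after 30 min at room temperature.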
The nature of assay [13]: qHTS assay to identify small molecule agonists of the TGF-beta/Smad signaling pathway (AID 1346859; active = well fitted activation curve with a large enough effect in the signal ratio in the repeat runs, not every such curve was filed as active; the % refers to the signal ratio; note: series mostly up to about 77 µM). A digest of the protocol:
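HEK 293T cells stably carrying a beta-lactamase reporter driven by the Smad binding element were seeded overnight, exposed to DMSO-dissolved compounds for 5 hr at 37 C, 5% CO2, then loaded with FRET substrate for 2 hr at room temperature.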

For assay [14], the target named is Thyrotropin-releasing hormone receptor (Homo sapiens) (UniProt P34981). The assay is described as follows: qHTS assay to identify small molecule antagonists of the thyrotropin-releasing hormone receptor (TRHR) signaling pathway (AID 1346877; active = well fitted inhibition curve with a large enough effect in the repeat runs, not every such curve was filed as active; note: series mostly up to about 51 µM). Put shortly:
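TRHR-expressing HEK293 cells were seeded, cultured 18 h at 37 °C, then loaded with calcium dye for 2 h. Compounds were pre-incubated 5 min at room temperature before 1 nM TRH (final) was added, and kinetic fluorescence was recorded for 3 min.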

For assay [15] the target is unchanged. Briefly: qHTS assay to identify small molecule agonists of the thyrotropin-releasing hormone receptor (TRHR) signaling pathway (AID 1346891; calls by dose curve; note: series mostly up to about 58 µM). A digest of the protocol: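 TRHR-expressing HEK293 cells were plated 18 h at 37 °C/5% CO2, loaded with calcium dye 2 h at 37 °C, then given compound in DMSO; fluorescence was read kinetically for 3 min at 1 s intervals.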

The nature of assay [16]: Human pregnane X receptor (PXR) small molecule agonists, qHTS cell viability counter screen (AID 1346977). Note: nearly all actives have a fitted effect of over 50% in size. Note: potency is the fitted concentration of half-maximal effect. A digest of the protocol:
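PXR-Luc HepG2 cells in medium with 5% charcoal-stripped FBS were pre-incubated 5hr, then exposed to compounds for 24hr at 37C. Viability was read in the same wells by CellTiter-Fluor fluorescence, reagent added after 23hr with a 1hr incubation.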

Assay [17] can be described thus: Caspase-3/7 induction in HepG2 cells by small molecules, qHTS assay (AID 1346978). Note: nearly all actives have a fitted effect of over 15% in size. Note: potency is the fitted concentration of half-maximal effect. A digest of the protocol:
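Wild-type HepG2 cells (2,000/well) were settled 5 h at 37 C, 5% CO2, then exposed to compounds in DMSO for 17 h. Caspase-3/7 activity was read by luminescence 30 min after adding Caspase-Glo 3/7 reagent at room temperature.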

Assay [18] can be described thus: Caspase-3/7 induction in CHO-K1 cells by small molecules, qHTS cell viability counter screen (AID 1346979). Note: nearly all actives have a fitted effect of over 35% in size. Note: potency is the fitted concentration of half-maximal effect. A digest of the protocol: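 Wild-type CHO-K1 cells were seeded at 1,500 per well, rested 5hr at 37 C, then exposed to compounds in DMSO. After 16hr, CellTiter-Fluor reagent was added and fluorescence read 1hr later as the viability measure.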
For assay [19], the target named is Progesterone receptor (Homo sapiens) (UniProt P06401). Briefly: qHTS assay to identify small molecule antagonists of the progesterone receptor (PR) signaling pathway (AID 1346795; active = well fitted inhibition curve with a large enough effect in the signal ratio in the repeat runs, not every such curve was filed as active; the % refers to the signal ratio). Put shortly:
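PR-UAS-bla HEK293T cells carrying a UAS-driven beta-lactamase reporter were plated in medium with 2% charcoal-stripped FBS and rested 6 hr at 37C. Compounds were added with 1 nM R5020 (final) for 16 hr, then FRET substrate loaded 2 hr at room temperature.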

Assay [20] concerns the target Estrogen receptor (Homo sapiens) (UniProt P03372). The assay is described as follows: qHTS assay to identify small molecule agonists of the estrogen receptor alpha (ER-alpha) signaling pathway in the presence of an antagonist (AID 1259383; calls by dose curve; note: top concentration of the series differs between compounds; nearly all actives have a fitted effect of over 15% in size). Put shortly:
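VM7Luc4E2 cells (endogenous full-length ER-alpha, 4×ERE-luciferase) were precultured 5 days in phenol red-free medium with 10% charcoal-stripped FBS, given 10.0nM ICI-182,780 (final), then treated with compounds at 15 concentrations for 22hr at 37C; luminescence read with ONE-Glo.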

Sequence of Progesterone receptor (Homo sapiens) (P06401 whole entry, looked up): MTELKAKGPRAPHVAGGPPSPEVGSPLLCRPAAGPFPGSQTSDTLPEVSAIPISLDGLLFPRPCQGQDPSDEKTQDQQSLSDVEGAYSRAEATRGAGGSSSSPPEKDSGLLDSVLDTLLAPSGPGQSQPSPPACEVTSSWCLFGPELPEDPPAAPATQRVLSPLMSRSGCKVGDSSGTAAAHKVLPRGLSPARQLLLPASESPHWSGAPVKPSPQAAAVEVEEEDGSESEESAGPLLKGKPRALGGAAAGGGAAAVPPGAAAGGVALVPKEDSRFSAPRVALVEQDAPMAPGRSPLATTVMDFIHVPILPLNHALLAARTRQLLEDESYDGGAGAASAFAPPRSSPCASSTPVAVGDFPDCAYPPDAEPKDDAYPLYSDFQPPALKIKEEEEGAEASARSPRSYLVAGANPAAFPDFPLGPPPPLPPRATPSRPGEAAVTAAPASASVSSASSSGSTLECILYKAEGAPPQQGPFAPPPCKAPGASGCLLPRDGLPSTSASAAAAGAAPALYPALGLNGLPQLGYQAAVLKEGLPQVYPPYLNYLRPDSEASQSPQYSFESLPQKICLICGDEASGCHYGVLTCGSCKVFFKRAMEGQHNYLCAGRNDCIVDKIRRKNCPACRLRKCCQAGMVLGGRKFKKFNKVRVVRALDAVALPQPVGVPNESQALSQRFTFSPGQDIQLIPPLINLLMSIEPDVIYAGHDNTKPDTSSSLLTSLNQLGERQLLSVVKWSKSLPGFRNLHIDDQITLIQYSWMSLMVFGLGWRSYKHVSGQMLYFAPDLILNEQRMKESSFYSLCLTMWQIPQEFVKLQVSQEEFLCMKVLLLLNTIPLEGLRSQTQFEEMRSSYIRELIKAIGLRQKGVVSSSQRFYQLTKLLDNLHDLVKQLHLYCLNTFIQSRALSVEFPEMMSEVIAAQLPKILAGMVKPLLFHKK
Sequence of Thyrotropin-releasing hormone receptor (Homo sapiens) (P34981 whole entry, looked up): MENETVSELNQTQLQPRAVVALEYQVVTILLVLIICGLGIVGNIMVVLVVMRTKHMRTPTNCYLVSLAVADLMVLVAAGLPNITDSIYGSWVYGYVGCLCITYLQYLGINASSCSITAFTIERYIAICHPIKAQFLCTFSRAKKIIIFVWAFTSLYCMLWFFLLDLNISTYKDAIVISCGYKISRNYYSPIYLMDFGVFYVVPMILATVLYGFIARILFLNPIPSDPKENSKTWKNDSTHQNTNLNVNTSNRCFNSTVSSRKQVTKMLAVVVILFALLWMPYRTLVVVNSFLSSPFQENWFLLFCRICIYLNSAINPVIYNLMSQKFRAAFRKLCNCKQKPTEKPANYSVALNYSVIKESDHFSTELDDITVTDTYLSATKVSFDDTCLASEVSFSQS
Sequence of Androgen receptor (Homo sapiens) (P10275 whole entry, looked up): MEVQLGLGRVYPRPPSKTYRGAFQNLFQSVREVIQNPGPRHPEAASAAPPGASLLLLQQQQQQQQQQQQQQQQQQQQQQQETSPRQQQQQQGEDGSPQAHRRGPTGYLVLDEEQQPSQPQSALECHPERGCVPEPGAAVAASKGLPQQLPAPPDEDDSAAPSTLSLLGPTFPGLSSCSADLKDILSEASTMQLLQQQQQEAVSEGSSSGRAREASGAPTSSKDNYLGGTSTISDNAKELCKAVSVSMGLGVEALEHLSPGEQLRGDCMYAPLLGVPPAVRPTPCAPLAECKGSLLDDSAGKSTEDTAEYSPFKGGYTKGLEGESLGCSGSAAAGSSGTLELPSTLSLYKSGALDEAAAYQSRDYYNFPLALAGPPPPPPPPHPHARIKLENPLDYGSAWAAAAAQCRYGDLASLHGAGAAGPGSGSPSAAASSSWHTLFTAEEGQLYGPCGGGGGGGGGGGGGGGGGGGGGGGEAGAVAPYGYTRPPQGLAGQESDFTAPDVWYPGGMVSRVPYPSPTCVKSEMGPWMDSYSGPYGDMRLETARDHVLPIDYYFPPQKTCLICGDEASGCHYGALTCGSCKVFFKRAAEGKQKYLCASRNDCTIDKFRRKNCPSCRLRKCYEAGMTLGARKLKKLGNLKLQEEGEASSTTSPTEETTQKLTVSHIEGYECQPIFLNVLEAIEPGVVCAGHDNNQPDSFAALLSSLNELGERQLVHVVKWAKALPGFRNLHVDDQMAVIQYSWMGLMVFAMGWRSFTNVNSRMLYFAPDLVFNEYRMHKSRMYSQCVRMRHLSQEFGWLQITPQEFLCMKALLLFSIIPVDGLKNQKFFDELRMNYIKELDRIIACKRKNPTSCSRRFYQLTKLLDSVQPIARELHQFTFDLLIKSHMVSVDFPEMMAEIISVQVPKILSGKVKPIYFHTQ
Sequence of Estrogen receptor (Homo sapiens) (P03372 whole entry, looked up): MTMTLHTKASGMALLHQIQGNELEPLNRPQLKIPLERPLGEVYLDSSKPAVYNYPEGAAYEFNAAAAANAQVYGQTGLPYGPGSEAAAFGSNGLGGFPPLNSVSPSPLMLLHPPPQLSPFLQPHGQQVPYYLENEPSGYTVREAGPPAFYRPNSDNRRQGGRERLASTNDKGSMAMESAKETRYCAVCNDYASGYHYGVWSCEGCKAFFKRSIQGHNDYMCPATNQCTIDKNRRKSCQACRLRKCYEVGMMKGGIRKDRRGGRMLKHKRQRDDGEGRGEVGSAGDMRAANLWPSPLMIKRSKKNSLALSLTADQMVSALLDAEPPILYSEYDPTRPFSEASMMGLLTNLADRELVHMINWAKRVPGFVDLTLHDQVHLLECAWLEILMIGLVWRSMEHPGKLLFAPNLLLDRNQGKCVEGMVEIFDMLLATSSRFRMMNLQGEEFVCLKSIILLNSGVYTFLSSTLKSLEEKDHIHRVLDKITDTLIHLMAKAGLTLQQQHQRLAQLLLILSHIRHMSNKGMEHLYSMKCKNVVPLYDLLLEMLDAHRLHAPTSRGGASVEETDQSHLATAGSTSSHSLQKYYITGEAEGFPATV

For `CC(C=O)c1ccccc1` (centres undefined), the Potency result in assay [1], in [2], in assay [3], in assay [4], in [5] and in assay [6] was “inactive” throughout. In addition, the Potency result in [7], in assay [9], in assay [10], in [11], in assay [12] and in [14] was “inactive” throughout. The Potency entry in assay [15], in assay [16], in assay [17] and in assay [18] was “inactive” throughout. Moreover, the call in [8] and in assay [13] was inactive.

For `CC/C(=C(/c1ccc(O)cc1)c1ccc(OCCN(C)C)cc1)c1ccccc1`, the Potency is 40.3 µM (active) in [1]; 32 µM (active) in [2]; 28.5 µM (active) in [4]; 32 µM (active) in assay [9]; 18 µM (active) in assay [10]; 18 µM (active) in [16]. The Potency in assay [17] is 40.3 µM (active); in [18], 32 µM (active). The Potency entry in [3], in assay [5], in assay [6], in assay [14] and in [15] was “inactive” throughout.

Take `Cc1ccc2sc3cccc(C)c3c2c1`: the Potency result in assay [1], in assay [2], in assay [3], in [4], in assay [5] and in assay [6] was “inactive” throughout. Besides, the Potency entry in assay [7], in assay [9], in assay [10], in assay [11], in assay [12] and in assay [14] was “inactive” each time. Moreover, the Potency entry in assay [15], in assay [16], in assay [17] and in [18] was “inactive” in each case. In addition, the result in assay [8] and in [13] was inactive.

Regarding `CC(CC(C)(C)C)CC(C)(C)CC(C)(C)C` (centres undefined), the Potency entry in [1], in assay [2], in [3], in [4], in assay [5] and in [6] was “inactive” throughout. For the same compound, the Potency entry in [7], in assay [9], in assay [10], in [11], in [12] and in assay [14] was “inactive” throughout. Also, the Potency result in assay [15], in assay [16], in assay [17] and in assay [18] was “inactive” each time. Moreover, the call in assay [13] was inactive.

As to `CCC(=O)OC/C=C(\C)CCC=C(C)C`, the Potency entry in assay [1], in assay [2], in [3], in assay [4], in assay [5] and in assay [6] was “inactive” throughout. Further, the Potency result in assay [7], in assay [19], in assay [9], in assay [10], in assay [11] and in assay [12] was “inactive” in each case. Further, the Potency entry in assay [14], in [15], in assay [16], in [17] and in [18] was “inactive” in each case. The outcome in assay [8] and in assay [13] was inactive.

With `CSc1nnc(C(C)(C)C)c(=O)[nH]1`, the Potency result in [1], in [2], in assay [3], in assay [4], in [7] and in [11] was “inactive” throughout. Also, the Potency result in [12], in [14], in assay [15], in assay [16] and in [17] was “inactive” throughout. For the same compound, the outcome in assay [8] and in [13] was inactive.

With `CCc1c(C)cc(N)c(CC)c1N`, the Potency entry in assay [1], in assay [2], in assay [3], in assay [4], in [5] and in assay [7] was “inactive” each time. The Potency entry in assay [19], in assay [9], in [12], in assay [14], in [15] and in assay [16] was “inactive” throughout. In addition, the Potency result in assay [17] and in [18] was “inactive” throughout. Besides, the compound was called inactive in assay [8] and in assay [13].

For the compound `CC(=O)[C@]1(O)Cc2c(O)c3c(c(O)c2[C@@H](O[C@H]2C[C@H](N)[C@H](O)[C@H](C)O2)C1)C(=O)c1ccccc1C3=O`, the Potency in assay [1] is 9.44 µM (active); in assay [2], 2.66 µM (active); in assay [7] it was 18.8 µM (active); in [10], 1.33 µM (active); in [16], 2.66 µM (active); in assay [17], 2.11 µM (active). Further, the Potency in assay [18] is 11.9 µM (active). Further, the Potency entry in assay [3], in assay [4], in assay [20], in assay [9], in assay [11] and in assay [14] was “inactive” each time. For the same compound, in assay [15], the Potency entry is “inactive”. In addition, the call in assay [13] was inactive.
